Smad3 FoxH1 inh: inhibitors of human Smad3 transcription factor binding | TR-FRET Smad3/Dy647-FoxH1 peptide binding, europium anti-His | inhibition, % at 25 µM | 0.29% of 88,000 active;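 active = compounds that reduce the energy-transfer binding signal between the protein and its labelled peptide by more than half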;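 also: 0% = Smad3 plus labelled peptide maximal FRET and 100% = peptide-only background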
ERb coact inh: ER-beta (human) coactivator binding inhibition; Q92731; TR-FRET ER-beta LBD / SRC1-Cy5 peptide binding; receptor agonist-loaded with 1 µM estradiol; inhibition, % at 25.6 µM; 1.3% of 86,000 active; AID 633;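 active = compounds whose percent inhibition of the receptor-coactivator binding signal exceeds about 50% in the single-dose screen, limit read from the data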;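 also: 0% = receptor plus peptide wells without compound and 100% = peptide-only wells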
ERa SRC1 inh: ER-alpha (human) coactivator binding inhibition | 1.7% of 86,000 active | TR-FRET ER-alpha LBD / SRC-1 peptide, estradiol-bound | inhibition, % at 25.6 µM | P03372; in the data active = inhibition above about 50%;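 also: 0% = receptor plus peptide control and 100% = peptide only without receptor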
Target sequence (P03372 whole entry, looked up, the tested form may be a part): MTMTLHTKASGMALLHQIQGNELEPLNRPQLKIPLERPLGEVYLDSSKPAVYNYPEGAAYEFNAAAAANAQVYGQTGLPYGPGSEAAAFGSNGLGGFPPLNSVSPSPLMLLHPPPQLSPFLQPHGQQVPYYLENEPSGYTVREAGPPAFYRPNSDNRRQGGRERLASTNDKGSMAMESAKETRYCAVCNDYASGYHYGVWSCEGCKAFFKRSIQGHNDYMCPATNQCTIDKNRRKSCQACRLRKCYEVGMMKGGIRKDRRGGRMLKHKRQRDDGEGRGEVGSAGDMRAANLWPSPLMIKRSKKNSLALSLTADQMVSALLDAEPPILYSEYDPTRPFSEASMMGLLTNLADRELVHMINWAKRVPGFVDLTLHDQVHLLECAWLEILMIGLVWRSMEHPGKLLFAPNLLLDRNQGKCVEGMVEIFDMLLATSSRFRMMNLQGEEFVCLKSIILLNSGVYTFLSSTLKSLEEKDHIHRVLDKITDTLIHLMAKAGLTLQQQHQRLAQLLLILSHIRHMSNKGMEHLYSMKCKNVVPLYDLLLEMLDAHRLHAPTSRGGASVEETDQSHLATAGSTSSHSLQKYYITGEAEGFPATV
ERa coact pot: enhances coactivator binding to human estrogen receptor alpha; TR-FRET ERalpha-LBD/SRC-Cy5 coactivator binding, 2 h; 100 = basal binding, no effect; coactivator binding (% of control), % at 25.6 µM; 1.3% of 86,000 active; AID 639; in the data active = activity above about 200%;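 also: binding measured in presence of low estradiol as agonist stimulus; 0% = peptide alone without receptor and 100% = receptor with peptide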
FAK blocker: blocks human focal adhesion kinase activity; 0.84% of 97,000 active; Q05397; biochemical FAK kinase activity assay; inhibition, %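 (tested at 7 µM)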;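 also: 0% = DMSO and 100% = reference compound high control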
FAK inh confirm: confirmation of human focal adhesion kinase (FAK) inhibitors. shares compounds with FAK blocker. FAK kinase biochemical inhibition assay. inhibition, % at 7 µM. 28% of 750 active
Numbers without * were called inactive; · = not tested or not shown; [ ] = another dose, or the depositor's remark. Compounds with a hit are over-represented: about 3.3% of the library has one in this group of screens. Rule as the data show it, unless noted: active = inhibition above about 19%; inactive = the rest.

SMILES	Smad3 FoxH1 inh	ERb coact inh	ERa SRC1 inh	ERa coact pot	FAK blocker	FAK inh confirm
Cc1ccc(Nc2ccccc2)cc1	11.6	-8.6	-11.3	115.1	-1.7	·
CSc1ncnc2c1ncn2[C@H]1O[C@@H](CO)[C@H](O)O[C@@H]1O	-3.8	·	·	·	·	·
Cc1ccccc1-c1nn2c(-c3ccccc3)nnc2s1	5.3	-0.9	4.6	108.8	·	·
COc1ccc(Br)cc1CNc1ccc(O)cc1	-6.0	30.8	13.3	69.0	46.7*	0.7
Cc1nn(Cc2ccc(C(=O)Nc3nccs3)cc2)c(C)c1Cl	4.1	1.8	11.0	128.8	21.8*	3.4
O=c1oc2ccccc2n1CCn1c2ccccc2c2nc3ccccc3nc21	1.7	48.5	77.0*	146.4	29.7*	45.6*
CCOc1ccc(S(=O)(=O)N(CC(=O)N/N=C/c2ccc(-c3ccc([N+](=O)[O-])cc3)o2)c2ccccc2)cc1	·	·	·	·	45.4*	21.5*
CC(C)C(C(=O)O)N1C(=O)/C(=C/C=C/c2ccco2)SC1=S (stereo not given)	·	·	·	·	87.9*	17.1
CCn1c(=O)c2c(cnn2C)c2ccccc21	·	·	·	·	32.0*	11.7
c1ccc(-c2csc3nnc(SCc4ccc5c(c4)OCCO5)n23)cc1	·	·	·	·	0.6	·
Cc1ccc2nc3c(cc(C(N)=S)c(=N)n3CCCOC(C)C)c(=O)n2c1	4.5	-12.9	6.4	118.0	28.3*	-2.1
COc1ccc(-c2ccc3c(N)c(C(=O)c4ccc(OC)c(OC)c4)sc3n2)cc1	·	·	·	·	35.4*	25.4*
Cc1cc(OCC(=O)Nc2ccc(N3CCCC3)cc2)cc(C)c1Cl	-4.5	11.2	1.7	102.8	33.5*	17.3
c1ccc(-c2ccc(-c3ccc(C4=NCCN4)cc3)o2)cc1	-2.6	·	·	·	·	·
Cn1c(C(=O)N2CCCc3ccccc32)cc2sccc21	4.1	-6.1	3.1	88.9	4.0	·
C[C@@H](CS(=O)(=O)Cc1ccccc1)C(N)=O	1.7	·	·	·	·	·
O=C(O)/C(=C\c1ccc(O)cc1)c1cccc2ccccc12	1.4	·	·	·	·	·
COc1ccc2cc3cc(C(=O)NCc4ccco4)oc3nc2c1	14.6	27.3	24.2	106.9	-2.6	·
CC1CC(C)(C)NCc2ccccc21 (stereo not given)	1.8	87.5*[fluorescence artefact?]	2.3	105.7	-2.4	·
CN1CCc2nc3sc(C(=O)C45CC6CC(CC(C6)C4)C5)c(N)c3cc2C1	·	·	·	·	51.0*	34.1*
Cc1sc2ncnc(SCC(=O)NC(=O)NCc3ccco3)c2c1C	-5.4	80.8*[fluorescence artefact?]	72.8*	85.4	9.9	·
CCOC(=O)c1c(O)[nH]c(=O)c(CC)c1C	10.0	·	·	·	·	·
CC1(C)C(=O)C2(CCCC2)C(=O)OC1c1ccco1 (stereo not given)	5.9	-8.7	-1.3	102.5	1.0	·
CCCCSc1nc(C)cc(C)c1S(=O)(=O)c1ccccc1C	·	·	·	·	0.9	·
CCC(C(=O)Nc1ccccc1OC)n1c(C(=O)OC)cc2ccsc21 (stereo not given)	3.9	3.1	11.6	87.5	1.0	·
SMILES	Smad3 FoxH1 inh	ERb coact inh	ERa SRC1 inh	ERa coact pot	FAK blocker	FAK inh confirm
O=C(O)CNCCc1ccccc1	-14.1	·	·	·	·	·
Cc1ccc(-c2c(C#N)c(N)n3c(nc4ccccc43)c2C#N)cc1	·	·	·	·	23.6*	2.7
Cc1ccc(/C=N\Nc2nc3ccc(Cl)cc3[nH]2)o1	·	·	·	·	21.4*	6.9
Brc1ccc2ncnc(Nc3ccc(N4CCOCC4)cc3)c2c1	28.7	82.5*[fluorescence artefact?]	59.3*[fluorescence artefact?]	31.9	20.5*	17.9
Cc1nnc(NC(=O)CSc2ncnc3c2cnn3-c2ccccc2C)s1	·	·	·	·	30.1*	2.2
NC(=S)n1[nH]c(-c2ccc([N+](=O)[O-])cc2)c(N=Nc2ccc(O)cc2)c1=O	5.9	37.7	91.8*	25.2	-0.3	·
CS(=O)(=O)c1ccc2nc(NC(=O)CCC(=O)c3cccs3)sc2c1	7.1	39.6	67.7*	67.2	5.9	·
CC1CN(c2nc3c(c(=O)n(Cc4ccc(Cl)c(Cl)c4)c(=O)n3C)n2C)CC(C)O1 (stereo not given)	-0.3	1.9	-7.6	91.7	2.8	·
Cc1sc2ncnc(NCc3cccs3)c2c1C	5.7	-9.9	-18.0	103.3	7.6	·
CC(=O)C1=C(O)C(=O)N(CC(=O)O)C1c1ccccc1Cl (stereo not given)	-0.1	-4.4	6.8	93.7	-2.2	·
NC(=O)c1c(NC(=O)c2ccco2)sc2c1CCC2	8.7	6.1	3.4	97.3	20.1*	15.1
C[C@@]12C[C@H](O)[C@@H]3[C@H](CCC4=CC(=O)CC[C@]43C)[C@H]1CC[C@H]2c1csc(N)n1	14.6	·	·	·	·	·
CCN(CC)C(=O)C(C)OC(=O)COc1ccc(Cl)cc1C (stereo not given)	15.0	46.1	37.2	79.5	-1.0	·
Oc1ccc(N=Cc2ccc(O)c(O)c2)cc1	·	·	·	·	22.5*	2.0
O=C(Cn1c(=O)oc2cc(S(=O)(=O)N3CCCCCC3)ccc21)NC1CCCCCCC1	-4.6	24.5	36.0	201.7*	21.5*	6.0
Cn1c2ccccc2c(=O)n2c(=O)c3ccccc3cc12	49.8	-4.9	-1.2	101.8	31.1*	47.1*
CN(C)CCN(Cc1ccccc1)c1nccc(N(C)C)c1C#N	10.3	-4.0	9.6	96.0	0.0	·
COc1ccc(/C=N/NC(=O)CCCOc2ccc(Cl)cc2Cl)cc1[N+](=O)[O-]	·	·	·	·	22.9*	9.0
O=C(N/N=C/c1cccs1)c1cc(-c2ccc3ccccc3c2)n[nH]1	·	·	·	·	19.6*	2.2
Nc1ccc2c(c1)C(=O)C(=O)c1ccccc1-2	73.5*[fluorescence artefact?]	7.8	-14.6	70.9	57.2*	57.8*
[N-]=[N+]=CC(=O)COC(=O)c1ccccc1	-4.1	·	·	·	·	·
CCC(=O)Nc1sc2c(c1C(N)=O)CCC2	7.0	-8.0	-7.9	119.4	21.4*	12.1
N#Cc1cnn(-c2ncnc3sc4c(c23)CCCC4)c1N	·	·	·	·	0.4	·
Cn1nc(C(=O)NC2CCCCC2)c2ccccc2c1=O	-1.7	-7.0	-0.3	118.6	0.6	·
O=C(NC1CCCCC1)c1ccccc1NC(=O)C1CC(=O)N(c2ccc(Cl)cc2)C1 (stereo not given)	-3.3	-6.6	-4.3	103.2	-2.5	·
O/N=C/c1cc(Br)ccc1OCc1ccccc1F	·	·	·	·	20.5*	·
O=C(O)[C@H]1CC=CC[C@@H]1C(=O)Nc1cccc(O)c1	-8.6	·	·	·	·	·
CCOC(=O)C1=C(c2ccccc2)OC(N)=C(C#N)C1C1CCCCC1 (stereo not given)	2.8	0.6	-0.1	75.6	23.9*	21.3*

Screening results as filed in PubChem.
